The source of these data is PubChem BioAssay (NCATS).

Assay [1] has as its system WaGa. Nature of the assay: qHTS assay to identify novel small-molecules to repurpose for Merkel cell carcinoma treatment (AID 1296009). Further: nearly all actives have a fitted effect of over 60% in size. Further: potency means the concentration at half of the fitted maximal effect. The conditions noted are these: MCC and control cell lines, CellTiter-Glo viability, 72 h; series mostly up to 46 µM. In a few lines:
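After compound transfer in DMSO, plates were kept 72 hr at 37 degree celsius. Luminescent ATP signal from CellTiter-Glo served as viability measure, normalized against DMSO and no-cell controls.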

For assay [2], the system named is C33A. Nature of the assay: Primary qHTS to identify gynecologic anti-cancer compounds using libraries of approved drugs and bioactive compounds (AID 1345084). Further: on the % scale 0 is the no-effect control and ±100 the full control effect; nearly all actives have a fitted effect of over 55% in size. To be noted: Gynecologic cancer cell panel viability, ATPlite luminescence, 48 h; series mostly up to 57.5 µM. The procedure, abridged:
(§1)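 ATP-based viability (ATPlite), 1,000 cells/well, 16 h pre-incubation, 48 h compound at 37 C, 5% CO2, 15 min RT before read.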
In general terms: In qHTS, concentration-response curves come from the screen itself.

Assay [3] relates to CAOV3. The description is as above. The conditions noted are these: Gynecologic cancer cell panel viability, ATPlite luminescence, 48 h; series mostly up to 57.5 µM. The procedure, abridged: as §1
For orientation: ATP-based viability assays read luminescence as a measure of living cells.

For assay [4], the system named is CASKI. The assay is described as above. The conditions noted are these: Gynecologic cancer cell panel viability, ATPlite luminescence, 48 h; series mostly up to 57.5 µM. In a few lines:
as §1

For assay [5], the system named is Es-2. The assay is described as above. To be noted: Gynecologic cancer cell panel viability, ATPlite luminescence, 48 h; series mostly up to 57.5 µM. In a few lines:
as §1

Assay [6] has as its system HeLa. The description is as above. The conditions noted are these: Gynecologic cancer cell panel viability, ATPlite luminescence, 48 h; series mostly up to 57.5 µM. The procedure, abridged:
as §1

In assay [7] the test system is Hek293T. Described as above. To be noted: Gynecologic cancer cell panel viability, ATPlite luminescence, 48 h, control line for the selectivity index; series mostly up to 57.5 µM. The procedure, abridged: as §1
Assay [8] concerns JEG-3. Described as above. The conditions noted are these: Gynecologic cancer cell panel viability, ATPlite luminescence, 48 h; series mostly up to 57.5 µM. The procedure, abridged: as §1
The subject of assay [9] is OV90. The assay is described as above. To be noted: Gynecologic cancer cell panel viability, ATPlite luminescence, 48 h; series mostly up to 57.5 µM. The procedure, abridged: as §1
For assay [10], the system named is PA-1. The assay is described as above. The conditions noted are these: Gynecologic cancer cell panel viability, ATPlite luminescence, 48 h; series mostly up to 57.5 µM. The procedure, abridged: as §1
Assay [11] concerns SKOV3. The description is as above. The conditions noted are these: Gynecologic cancer cell panel viability, ATPlite luminescence, 48 h; series mostly up to 57.5 µM. In a few lines: as §1
Assay [12] concerns Tov-21-G. Described as above. To be noted: Gynecologic cancer cell panel viability, ATPlite luminescence, 48 h; series mostly up to 57.5 µM. The procedure, abridged:
as §1

In assay [13] the test system is Tov112D. The assay is described as above. The conditions noted are these: Gynecologic cancer cell panel viability, ATPlite luminescence, 48 h; series mostly up to 57.5 µM. The procedure, abridged:
as §1

Assay [14] in a line: Drug repurposing screens with cells derived from glioblastoma tumor samples (AID 1345199). Further: nearly all actives have a fitted effect of over 40% in size. Further: potency means the concentration at half of the fitted maximal effect. On activity, negative = cell killing: on the % scale 0 is the no-effect control and ±100 the full control effect. To be noted: GBM patient neurospheres viability, ATP luminescence, 48 h. In a few lines:
(§2)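 Four patient lines of CD133+ GBM neurospheres were screened at several concentrations; hits were retested in those lines plus three slower-growing GBM lines, using 48-hour treatment and ATP-based viability.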

Assay [15] relates to astro. Described as above. To be noted: viability, ATP luminescence, 48 h; series mostly up to 45.9 µM. In a few lines:
as §2

The target of assay [16] is Nuclear receptor subfamily 1 group I member 2 (Rattus norvegicus) (UniProt Q9R1A7). Nature of the assay: qHTS assay for small molecule activators of the rat pregnane X receptor (rPXR) signaling pathway (AID 651751; call rule not given here; further: 0% is about no effect). To be noted: rPXR reporter cells, luciferase (One-Glo), 24 h.
The nature of assay [17]: qHTS assay for small molecule activators of the human pregnane X receptor (PXR) signaling pathway (AID 720659; call rule not given here; further: 0% is about no effect).
[18] abbreviates: at 45.9 µM (top of the series), tumour line B.
Where [19] appears, read: at 45.9 µM (top of the series), tumour line D.
Where [20] appears, read: at 46.1 µM (top of the series), tumour line C.

“And” between values parts separate entries of the source, which are not always exact repeats. Equal entries are not always repeated. A number with no mark means an inactive call. Results filed as inconclusive are left out. The source made the active and inactive calls. Unless noted, the call rests on the fitted dose curve; in most records, active means well fitted curve in the direction sought with a large enough effect; inconclusive means small, poorly fitted or top-dose-only effect, or another doubt; inactive means no such curve, though single readings can be large; an effect the other way counts as inactive or inconclusive.

Sequence of Nuclear receptor subfamily 1 group I member 2 (Rattus norvegicus) (Q9R1A7 whole entry, looked up): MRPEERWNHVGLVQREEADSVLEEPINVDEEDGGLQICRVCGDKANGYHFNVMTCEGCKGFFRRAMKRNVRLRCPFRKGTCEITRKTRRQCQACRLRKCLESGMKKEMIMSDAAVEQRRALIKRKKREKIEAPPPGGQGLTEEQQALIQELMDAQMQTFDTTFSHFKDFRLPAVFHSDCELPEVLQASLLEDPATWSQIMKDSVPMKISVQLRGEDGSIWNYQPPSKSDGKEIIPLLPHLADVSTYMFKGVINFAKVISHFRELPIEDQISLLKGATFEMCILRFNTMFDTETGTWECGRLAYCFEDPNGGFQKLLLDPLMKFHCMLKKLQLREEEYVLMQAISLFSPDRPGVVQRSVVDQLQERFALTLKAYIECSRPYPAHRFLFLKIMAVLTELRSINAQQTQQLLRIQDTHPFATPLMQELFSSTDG

Regarding `COc1cc2c3cc1Oc1cc(ccc1O)C[C@@H]1c4c(cc(OC)c(O)c4Oc4ccc(cc4)C[C@@H]3N(C)CC2)CC[N+]1(C)C`, the Potency result in assay [1], in [2], in assay [3], in assay [4], in [5] and in [6] was “inactive” each time. The Potency result in assay [7], in [8], in assay [9], in assay [10], in assay [11] and in assay [12] was “inactive” in each case. Moreover, the Potency result in assay [13] was “inactive”. For the same compound, the activity, negative = cell killing was 1% in [14] (setting [18]), -8.25% in [14] (setting [19]) and 7.69% in assay [14] (setting [20]).

For the compound `Nc1ccc(O)c(C(=O)O)c1`, the Potency entry in assay [1], in assay [2], in [3], in [4], in [5] and in [6] was “inactive” throughout. Further, the Potency entry in assay [7], in assay [8], in assay [9], in assay [10], in [11] and in assay [12] was “inactive” in each case. In addition, the Potency result in [13] and in assay [15] was “inactive” each time. The figures for the activity, negative = cell killing in assay [14] (setting [18]), in assay [14] (setting [19]) and in assay [14] (setting [20]) were -12.4%, 5.07% and 2.81%, respectively. In addition, the max response in assay [16] is -0.0122% and -1.86%. Besides, the result in [17] was inactive.

Take `CC(=O)c1ccc(OCC(=O)N2CCCCC2)cc1`: the Potency entry in [1], in assay [2], in [3], in [4], in assay [5] and in [6] was “inactive” each time. Moreover, the Potency result in assay [7], in [8], in assay [9], in assay [10], in assay [11] and in assay [12] was “inactive” each time. Besides, the Potency result in [13] and in [15] was “inactive” in each case. For the same compound, the activity, negative = cell killing is -9.55% in [14] (setting [18]); -17.5% in assay [14] (setting [19]); -29.4% in assay [14] (at 46 µM (top of the series), tumour line A); -5.72% in [14] (setting [20]).

For `Cc1c(C(=O)O)c(O)cc2c1C(=O)c1c(O)c([C@@H]3O[C@H](CO)[C@@H](O)[C@H](O)[C@H]3O)c(O)c(O)c1C2=O`, the Potency entry in assay [1], in assay [2], in assay [3], in [4], in [5] and in [6] was “inactive” throughout. Besides, the Potency entry in assay [7], in assay [8], in [10], in assay [11], in assay [12] and in assay [13] was “inactive” in each case. The activity, negative = cell killing is -25.2% in assay [14] (setting [18]), -27.3% in [14] (setting [19]) and 21.4% in assay [14] (setting [20]).

As for `COC(=O)C1=C(C)NC(C)=C(C(=O)OCC(C)C)C1c1ccccc1[N+](=O)[O-]` (centres undefined), the Potency in assay [1] was 21.1 µM (active); in assay [14] (tumour line A) it was 10 µM (active); in assay [14] (tumour line D), 14.1 µM (active). Further, the Potency result in [2], in assay [3], in assay [4], in assay [5], in assay [6] and in [7] was “inactive” each time. Also, the Potency entry in [8], in [9], in assay [10], in assay [12] and in assay [13] was “inactive” each time. In addition, the activity, negative = cell killing in assay [14] (setting [20]) is -13.4%.

Consider `CO[C@@]1(NC(=O)Cc2cccs2)C(=O)N2C(C(=O)O)=C(COC(N)=O)CS[C@@H]21`, for which the Potency result in assay [1], in assay [2], in [3], in assay [4], in assay [5] and in [6] was “inactive” each time. Further, the Potency result in assay [7], in assay [8], in assay [9], in assay [10], in [11] and in [12] was “inactive” in each case. The Potency entry in assay [13] is “inactive”. Further, the activity, negative = cell killing was 3.39% and 0.545% in assay [14] (setting [18]); -2.17% and -11.4% in [14] (setting [19]); -9.41% and -2.11% in assay [14] (setting [20]).
